Measurements from paper PMC7862700, “An all-to-all approach to the identification of sequence-specific readers for epigenetic DNA modifications on cytosine”.

How the values were obtained:
Test in all cases: DAPPL (digital affinity profiling via proximity ligation, sequencing); 10 mM Tris-HCl pH 7.5, 50 mM NaCl, 1 mM DTT, 4% glycerol, room temperature, 30 min; GST-TFs on glutathione beads, 16-mer random dsDNA library, 0.1% formaldehyde crosslink after washing; high values mean tight binding
Conditions in all cases: protein: recombinant; tags: N-terminal GST; dsDNA, one strand shown
[1] = molecular target: T1, ERF (Homo sapiens, UniProt P50548 1-548)
T1 sequence: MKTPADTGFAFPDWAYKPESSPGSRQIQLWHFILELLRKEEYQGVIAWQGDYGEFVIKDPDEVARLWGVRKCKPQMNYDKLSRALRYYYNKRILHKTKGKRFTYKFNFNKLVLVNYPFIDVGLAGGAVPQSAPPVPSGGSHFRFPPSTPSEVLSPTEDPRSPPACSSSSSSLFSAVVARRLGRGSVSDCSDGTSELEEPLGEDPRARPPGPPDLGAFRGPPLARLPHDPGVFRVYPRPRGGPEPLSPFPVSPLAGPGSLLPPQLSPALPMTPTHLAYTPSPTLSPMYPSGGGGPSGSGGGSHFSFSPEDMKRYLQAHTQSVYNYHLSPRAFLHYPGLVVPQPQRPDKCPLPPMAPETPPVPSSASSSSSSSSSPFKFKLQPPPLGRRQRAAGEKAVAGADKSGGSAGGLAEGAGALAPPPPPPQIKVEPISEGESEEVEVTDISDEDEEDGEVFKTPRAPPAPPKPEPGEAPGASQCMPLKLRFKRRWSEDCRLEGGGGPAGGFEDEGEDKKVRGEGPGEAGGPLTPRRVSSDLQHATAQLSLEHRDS
In short: (§1)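 In yeast, human transcription factors were expressed with a GST fusion, then pulled down on glutathione beads and given DNA barcodes. Pooled with a tag-only sample, they were exposed to 200 nmole of a 16-mer random double-stranded DNA library (Tris/NaCl/DTT/glycerol buffer, room temperature, 30 min), washed, crosslinked with 0.1% formaldehyde, proximity-ligated using BsaI/T4 ligase for 1 h at 37 °C, PCR-amplified and read on an Illumina NextSeq500. Each hexamer's frequency of reads for a factor, divided by the matching frequency for the tag-only sample, gives the binding signal.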

[2] = molecular target: T2, ETV3L (Homo sapiens, UniProt Q6ZN32 1-361)
T2 sequence: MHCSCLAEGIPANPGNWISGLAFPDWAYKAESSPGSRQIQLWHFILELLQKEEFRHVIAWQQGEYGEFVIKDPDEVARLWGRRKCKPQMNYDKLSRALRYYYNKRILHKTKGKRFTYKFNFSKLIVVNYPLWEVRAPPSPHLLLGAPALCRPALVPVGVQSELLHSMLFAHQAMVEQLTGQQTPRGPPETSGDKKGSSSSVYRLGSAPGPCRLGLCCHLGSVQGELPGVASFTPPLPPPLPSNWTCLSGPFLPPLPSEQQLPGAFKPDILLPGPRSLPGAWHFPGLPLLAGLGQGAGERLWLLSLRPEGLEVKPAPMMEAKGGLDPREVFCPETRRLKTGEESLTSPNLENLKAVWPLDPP
In short: as §1

[3] = molecular target: T3, ETS2 (Homo sapiens, UniProt P15036 1-469)
T3 sequence: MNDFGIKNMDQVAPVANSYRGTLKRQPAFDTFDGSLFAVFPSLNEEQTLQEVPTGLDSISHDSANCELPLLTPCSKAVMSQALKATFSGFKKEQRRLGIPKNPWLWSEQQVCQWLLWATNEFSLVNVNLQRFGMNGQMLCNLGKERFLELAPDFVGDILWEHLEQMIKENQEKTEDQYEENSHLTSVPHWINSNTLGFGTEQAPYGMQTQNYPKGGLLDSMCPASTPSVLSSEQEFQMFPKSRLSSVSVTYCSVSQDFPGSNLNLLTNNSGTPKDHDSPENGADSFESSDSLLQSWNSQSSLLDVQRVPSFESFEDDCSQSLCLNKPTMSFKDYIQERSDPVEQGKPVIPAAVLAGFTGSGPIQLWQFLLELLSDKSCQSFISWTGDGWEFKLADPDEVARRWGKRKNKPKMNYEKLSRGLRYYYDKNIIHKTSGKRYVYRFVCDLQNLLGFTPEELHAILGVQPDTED
In short: as §1

[4] = molecular target: T4, SPDEF (Homo sapiens, UniProt O95238 1-335)
T4 sequence: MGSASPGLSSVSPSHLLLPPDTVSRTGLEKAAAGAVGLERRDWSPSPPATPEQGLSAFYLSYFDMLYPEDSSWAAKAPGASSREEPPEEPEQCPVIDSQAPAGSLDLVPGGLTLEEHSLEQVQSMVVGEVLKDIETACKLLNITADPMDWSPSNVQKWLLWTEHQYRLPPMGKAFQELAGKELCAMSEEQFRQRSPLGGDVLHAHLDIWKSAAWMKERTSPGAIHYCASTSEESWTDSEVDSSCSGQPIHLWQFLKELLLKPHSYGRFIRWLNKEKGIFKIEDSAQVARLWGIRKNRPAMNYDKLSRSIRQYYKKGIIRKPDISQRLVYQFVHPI
In short: as §1

[5] = molecular target: T5, ETV7 (Homo sapiens, UniProt Q9Y603 1-341)
T5 sequence: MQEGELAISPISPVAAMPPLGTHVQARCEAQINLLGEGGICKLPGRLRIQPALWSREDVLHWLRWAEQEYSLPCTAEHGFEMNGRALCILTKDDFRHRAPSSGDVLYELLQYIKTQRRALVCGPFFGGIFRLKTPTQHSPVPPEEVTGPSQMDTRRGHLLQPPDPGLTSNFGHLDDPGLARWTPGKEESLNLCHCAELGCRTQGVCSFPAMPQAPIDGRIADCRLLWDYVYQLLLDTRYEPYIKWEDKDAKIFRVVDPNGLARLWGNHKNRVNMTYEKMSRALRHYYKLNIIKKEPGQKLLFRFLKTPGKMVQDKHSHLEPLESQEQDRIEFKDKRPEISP
In short: as §1

[6] = molecular target: T6, ELF5 (Homo sapiens, UniProt Q9UKW6-2 1-255)
T6 sequence: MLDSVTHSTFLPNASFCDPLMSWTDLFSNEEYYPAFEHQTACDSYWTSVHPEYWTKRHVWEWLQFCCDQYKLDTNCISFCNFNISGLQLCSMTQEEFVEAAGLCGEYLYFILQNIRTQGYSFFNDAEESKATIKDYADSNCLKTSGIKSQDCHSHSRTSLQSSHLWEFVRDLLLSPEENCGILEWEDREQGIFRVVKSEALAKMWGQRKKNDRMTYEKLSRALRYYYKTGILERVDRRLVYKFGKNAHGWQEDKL
In short: as §1

[7] = molecular target: T7, ETV3 (Homo sapiens, UniProt P41162-2 1-143)
T7 sequence: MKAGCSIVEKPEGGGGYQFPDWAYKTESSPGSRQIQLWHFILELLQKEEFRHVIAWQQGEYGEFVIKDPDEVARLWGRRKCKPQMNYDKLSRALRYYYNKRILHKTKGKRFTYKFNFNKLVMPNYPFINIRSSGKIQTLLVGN
In short: as §1

[8] = molecular target: ETV6 (Homo sapiens, UniProt P41212 1-452)
In short: as §1

ETV6, sequence (P41212 whole entry): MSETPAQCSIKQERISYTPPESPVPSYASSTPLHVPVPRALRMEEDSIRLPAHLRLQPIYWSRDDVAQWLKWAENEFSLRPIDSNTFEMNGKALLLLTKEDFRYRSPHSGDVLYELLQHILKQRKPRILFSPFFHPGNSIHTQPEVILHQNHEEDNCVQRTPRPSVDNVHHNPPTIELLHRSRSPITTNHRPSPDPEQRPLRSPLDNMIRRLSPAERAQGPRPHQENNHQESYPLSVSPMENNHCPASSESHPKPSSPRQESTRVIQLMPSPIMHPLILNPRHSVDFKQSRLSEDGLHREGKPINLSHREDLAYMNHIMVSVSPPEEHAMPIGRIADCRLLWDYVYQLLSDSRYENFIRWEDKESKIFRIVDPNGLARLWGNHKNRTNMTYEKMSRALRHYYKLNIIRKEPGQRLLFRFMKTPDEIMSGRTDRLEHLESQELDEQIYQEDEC

Sequence | binding signal [1] | binding signal [2] | binding signal [3] | binding signal [4] | binding signal [5] | binding signal [6] | binding signal [7] | binding signal [8]
GAATAC | 1.11 fold enrichment (6-mer frequency, TF over GST control) | 1.01 fold enrichment (6-mer frequency, TF over GST control) | 1.02 fold enrichment (6-mer frequency, TF over GST control) | 1 fold enrichment (6-mer frequency, TF over GST control) | 1.01 fold enrichment (6-mer frequency, TF over GST control) | 1.03 fold enrichment (6-mer frequency, TF over GST control) | 1.07 fold enrichment (6-mer frequency, TF over GST control) | 1.03 fold enrichment (6-mer frequency, TF over GST control)
AAACGG | 1.17 fold enrichment (6-mer frequency, TF over GST control) | 1.23 fold enrichment (6-mer frequency, TF over GST control) | 1.26 fold enrichment (6-mer frequency, TF over GST control) | 1.25 fold enrichment (6-mer frequency, TF over GST control) | 1.16 fold enrichment (6-mer frequency, TF over GST control) | 1.25 fold enrichment (6-mer frequency, TF over GST control) | 1.26 fold enrichment (6-mer frequency, TF over GST control) | 1.28 fold enrichment (6-mer frequency, TF over GST control)
CTTGTC | 1.44 fold enrichment (6-mer frequency, TF over GST control) | 1.25 fold enrichment (6-mer frequency, TF over GST control) | 1.24 fold enrichment (6-mer frequency, TF over GST control) | 1.35 fold enrichment (6-mer frequency, TF over GST control) | 1.25 fold enrichment (6-mer frequency, TF over GST control) | 1.3 fold enrichment (6-mer frequency, TF over GST control) | 1.31 fold enrichment (6-mer frequency, TF over GST control) | 1.25 fold enrichment (6-mer frequency, TF over GST control)
ACGAAC | 1.05 fold enrichment (6-mer frequency, TF over GST control) | 1.07 fold enrichment (6-mer frequency, TF over GST control) | 1.22 fold enrichment (6-mer frequency, TF over GST control) | 1.13 fold enrichment (6-mer frequency, TF over GST control) | 1.21 fold enrichment (6-mer frequency, TF over GST control) | 1.09 fold enrichment (6-mer frequency, TF over GST control) | 1.04 fold enrichment (6-mer frequency, TF over GST control) | 1.1 fold enrichment (6-mer frequency, TF over GST control)
GCTCGT | 1.2 fold enrichment (6-mer frequency, TF over GST control) | 1.23 fold enrichment (6-mer frequency, TF over GST control) | 1.12 fold enrichment (6-mer frequency, TF over GST control) | 1.15 fold enrichment (6-mer frequency, TF over GST control) | 1.11 fold enrichment (6-mer frequency, TF over GST control) | 1.1 fold enrichment (6-mer frequency, TF over GST control) | 1.15 fold enrichment (6-mer frequency, TF over GST control) | 1.16 fold enrichment (6-mer frequency, TF over GST control)
CCATTC | 1.14 fold enrichment (6-mer frequency, TF over GST control) | 1.06 fold enrichment (6-mer frequency, TF over GST control) | 1.13 fold enrichment (6-mer frequency, TF over GST control) | 1.13 fold enrichment (6-mer frequency, TF over GST control) | 1.16 fold enrichment (6-mer frequency, TF over GST control) | 1.11 fold enrichment (6-mer frequency, TF over GST control) | 1.1 fold enrichment (6-mer frequency, TF over GST control) | 1.12 fold enrichment (6-mer frequency, TF over GST control)
CGACTT | 1.62 fold enrichment (6-mer frequency, TF over GST control) | 1.62 fold enrichment (6-mer frequency, TF over GST control) | 1.76 fold enrichment (6-mer frequency, TF over GST control) | 1.54 fold enrichment (6-mer frequency, TF over GST control) | 1.53 fold enrichment (6-mer frequency, TF over GST control) | 1.72 fold enrichment (6-mer frequency, TF over GST control) | 1.78 fold enrichment (6-mer frequency, TF over GST control) | 1.79 fold enrichment (6-mer frequency, TF over GST control)
ACTCCA | 1.26 fold enrichment (6-mer frequency, TF over GST control) | 1.11 fold enrichment (6-mer frequency, TF over GST control) | 1.28 fold enrichment (6-mer frequency, TF over GST control) | 1.16 fold enrichment (6-mer frequency, TF over GST control) | 1.18 fold enrichment (6-mer frequency, TF over GST control) | 1.14 fold enrichment (6-mer frequency, TF over GST control) | 1.17 fold enrichment (6-mer frequency, TF over GST control) | 1.13 fold enrichment (6-mer frequency, TF over GST control)
AAGCAC | 1.19 fold enrichment (6-mer frequency, TF over GST control) | 1.2 fold enrichment (6-mer frequency, TF over GST control) | 1.17 fold enrichment (6-mer frequency, TF over GST control) | 1.29 fold enrichment (6-mer frequency, TF over GST control) | 1.3 fold enrichment (6-mer frequency, TF over GST control) | 1.28 fold enrichment (6-mer frequency, TF over GST control) | 1.19 fold enrichment (6-mer frequency, TF over GST control) | 1.28 fold enrichment (6-mer frequency, TF over GST control)
